Compound activity from PubChem BioAssay.
RAD54 branch = inhibitors of human RAD54 branch migration | inhibition, % at 10.4 µM | Q92698 | AID 602329 | 360,000 compounds, 0.14% hits | RAD54 Holliday junction branch migration, FAM/BHQ fluorescence;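 active = mean normalized replicate activity at least 40 and at least half of replicates scoring 40 or more; inconclusive = only one of the two criteria met; inactive = mean below 40 and under half of replicates reaching 40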;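 note: 0% = median of neutral control wells and 100% = median of positive control wells; inhibitors cause a drop in the FAM fluorescence signal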
INS-1E GSIS act = primary screen for activators of insulin secretion dependent on glucose, INS-1E cells, GLuc reporter luminescence; activation, % at 16.6 µM; INS-1E GLuc reporter insulin secretion, 2-3 h; 370,000 compounds, 0.61% hits;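 active = lowest replicate activation of at least 40%, so every replicate reaches that level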;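 note: 0% = median of neutral control wells and 100% = median of IBMX positive control wells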
CFTR F508del cor = CFTR F508del correction in bronchial cells; CFBE cells, YFP halide quenching; stimulated with forskolin plus potentiator P3; % fluorescence drop versus neutral controls; 350,000 compounds, 0.36% hits; activity (quench increase), % at 7.58 µM;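 active = mean added fluorescence quench of at least 8% versus neutral control, with both replicates also reaching 8%; inconclusive = only one of the mean or replicate conditions met; inactive = mean below 8% and not both replicates reaching 8%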;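 note: cells transiently co-express mutant CFTR-F508del with the halide-sensitive YFP; corrector assay measuring rescue of mutant channel to the surface after 24 h compound exposure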
RAD52 anneal inh = inhibitors of human RAD52 DNA annealing; recombinant RAD52 DNA annealing, FRET fluorescence; inhibition, % at 18.7 µM; P43351; 360,000 compounds, 0.46% hits;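 active = every replicate showing at least 50% inhibition; inconclusive = mean inhibition at least 50% but not in every replicate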
Target sequence (P43351 whole entry, looked up): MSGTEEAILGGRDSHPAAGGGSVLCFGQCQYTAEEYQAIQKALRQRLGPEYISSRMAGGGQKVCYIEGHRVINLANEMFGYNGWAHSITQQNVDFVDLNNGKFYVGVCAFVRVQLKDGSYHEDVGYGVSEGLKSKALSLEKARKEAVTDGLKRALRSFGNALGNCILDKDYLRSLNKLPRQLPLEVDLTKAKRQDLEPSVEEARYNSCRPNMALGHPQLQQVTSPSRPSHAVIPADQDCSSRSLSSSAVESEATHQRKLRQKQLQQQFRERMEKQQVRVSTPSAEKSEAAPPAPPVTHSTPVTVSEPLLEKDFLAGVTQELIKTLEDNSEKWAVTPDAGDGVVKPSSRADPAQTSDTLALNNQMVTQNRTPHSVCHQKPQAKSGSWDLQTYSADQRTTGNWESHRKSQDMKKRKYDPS
LGR2 inh = Drosophila LGR2 receptor signaling inhibition; 380,000 compounds, 0.35% hits; inhibition, % at 9.99 µM; HEK293 LGR2, CRE-luciferase, bursicon-stimulated, 4 h;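 active = drop in luminescence signal, shown as inhibition above about 50% in the replicate tests, limit read from the data, passing the limit was not always enough; inconclusive = probably only some replicates passing the limit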;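 note: agonist challenge used bursicon conditioned medium at about half maximal strength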
EWS-Fli block = blocks EWS/Fli oncoprotein-driven transcription | A673 NR0B1-luciferase reporter, viability-normalised | inhibition, % at 12.6 µM | 350,000 compounds, 0.67% hits | AID 651661;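 active = mean inhibition of at least 50% after viability correction, with every replicate also passing that limit; inconclusive = mean reaches 50% but only one of two replicates passes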;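 note: firefly luciferase signal divided by Alamar Blue viability fluorescence both relative to DMSO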
Numbers without * were called inactive; i = inactive; ? = inconclusive; / = no result given; + = active, no number; ! = not active in a repeat. This is a sample that favours compounds with a hit; in the whole collection about 1.8% have one here.

SMILES | RAD54 branch | INS-1E GSIS act | CFTR F508del cor | RAD52 anneal inh | LGR2 inh | EWS-Fli block
C[C@@H](NC(=O)C[C@H]1C=C[C@@H](NC(=O)C2CCC2)[C@@H](CO)O1)c1ccccc1 | 7 | 16 | 3 | -1 | 4 | -138
CCOc1ccc(NC(=O)CN(c2ccc([N+](=O)[O-])cc2)S(=O)(=O)c2ccccc2)cc1 | / | -33 | 15* | -14 | 10 | 42
C/C(CCc1ccccc1)=N\NC(=O)C(=O)Nc1cccc(Cl)c1 | -2 | 3 | -3 | -4 | 2 | -9
CCCCC(=O)N(C)c1c(C)nc2ccc(C(=O)N3CCN(C(C)=O)CC3)cn12 | -3 | 4 | -2 | -2 | -4 | 11
COc1ccccc1CNC(=O)C(C)NS(=O)(=O)c1ccccc1 (centres undefined) | -2 | / | / | / | / | /
CSc1nsc(SCC(=O)Nc2ccc(Cl)c(C(=O)O)c2)n1 | -4 | 9 | 0 | -13 | 1 | -7
Cc1ccc(S(=O)(=O)N2C[C@@H]3N[C@H](C2)[C@@H]3c2ccc(-c3cccc(C)c3)cc2)cc1 | / | 337 | 0 | / | 7 | -2
Cc1ccc(C(=O)OCc2ccc3c(c2)OCO3)cc1S(=O)(=O)N1CCCCC1 | -1 | -3 | / | / | / | /
CCNC(=S)N1CCN(c2cccc(C(F)(F)F)c2)CC1 | -10 | -25 | / | / | 3 | /
Cc1ccc2occ(/C=N/NC(=O)c3ccc(O)cc3)c(=O)c2c1 | 1 | -6 | 0 | -9 | 24 | /
NC1=NC[C@H](CC2CCCCC2)N1CCc1cc(C(F)(F)F)cc(C(F)(F)F)c1 | 12 | + | 3 | 39 | 5 | ?
COc1ccc(C(=O)N(C)Cc2cnn(Cc3ccccc3)c2)cc1S(=O)(=O)N1CCOCC1 | 11 | -15 | 3 | -1 | -10 | 62*
COc1ccc(NC(=O)CSc2ncccc2C(=O)OC(C)C)cc1OC | 4 | / | / | / | / | /
CCc1ccc2c(c1)C(c1ccncc1)=NNC(c1ccccc1)=N2 | / | 2 | 1 | -11 | -39 | -33
Cc1ccc(-n2nnnc2SCC(=O)Nc2ncc(Cc3ccccc3Cl)s2)cc1 | 0 | 156* | / | / | 4 | /
Cc1cc(C2=NNC(=NC3CC3)SC2)c(C)n1-c1ccccc1 | / | -4 | -1 | -25 | -4 | 89*
COc1cccc(-c2ccc(C3[C@H]4CNC[C@@H]3N4Cc3cc(F)ccc3F)cc2)c1 (some centres undefined) | / | 2 | 0 | 54*! | -2 | 4
CCOC(=O)c1cnc(-c2ccccc2)nc1Oc1ccc(OC)cc1 | / | 18 | -4 | -2 | -14 | 10
CCS(=O)(=O)NCC(c1cccnc1)N1CCN(c2ccccc2OC)CC1 (centres undefined) | -9 | 8 | 2 | -11 | 0 | -2
CCn1c(=O)c2sccc2n2c(CCCC(=O)NC3CCN(Cc4ccccc4)CC3)nnc12 | -8 | 42 | 1 | -2 | -3 | 9
O=c1ccc2c(-c3ccccc3)c3ccc(O)cc3oc-2c1 | i | 9 | 58* | i | -6 | 26
COc1ccccc1N1CCN(C(=O)c2ccncc2)CC1 | -6 | / | / | / | / | /
COc1ccc(CCNC(C)=O)cc1 | -4 | 6 | / | / | 1 | /
CC(NC(=O)/C(C#N)=C/c1ccc([N+](=O)[O-])o1)c1ccccc1 (centres undefined) | -9 | -23 | -5 | -50 | -11 | 69*
N#Cc1ccc(-c2ccc([C@H]3[C@@H](CO)N4CCCCN(C(=O)Nc5ccc(F)cc5)C[C@@H]34)cc2)cc1 | -10 | -1 | 2 | 6 | 13 | 0
SMILES | RAD54 branch | INS-1E GSIS act | CFTR F508del cor | RAD52 anneal inh | LGR2 inh | EWS-Fli block
N#Cc1cccc(-c2ccc(C3[C@@H]4CN(C(=O)C5CC5)C[C@H]3N4)cc2)c1 (some centres undefined) | / | -24 | -4 | 0 | 89*! | -3
Cc1cc(C2=NNC(=NC3CC3)SC2)c(C)n1Cc1ccco1 | / | 3 | / | -18 | / | 72*
CCOCc1c(C(=O)OCC(=O)Nc2ccccc2C(N)=O)oc2ccccc12 | 1 | 9 | 0 | -5 | 9 | 5
Cc1ccccc1NC(=O)CN1C(=O)S/C(=C/c2cccnc2)C1=O | -13 | 40* | 1 | -17 | 12 | -1
CS(=O)(=O)N1CCCCC1c1cc(C(=O)NCc2ccc(F)cc2)no1 (centres undefined) | -3 | -1 | 0 | 4 | 15 | -1
CCC1CCCCN1C(=O)COc1cc(=O)n(C)c2ccccc12 (centres undefined) | -2 | -10 | -1 | -5 | 19 | 4
C[C@H]1CN([C@@H](C)CO)S(=O)(=O)c2ccc(C#CC3CCCC3)cc2O[C@H]1CN(C)Cc1cncnc1 | / | -28 | 2 | / | -2 | 52*
COCCNc1nc(NCc2ccccc2)nc2ccsc12 | 4 | / | -2 | -12 | -10 | -4
CCCN1Cc2cccc(C(=O)Nc3ccc(-c4nc5ccccc5[nH]4)cc3)c2C1=O | 0 | 40 | / | / | -10 | /
O=C(NCc1ccccc1)c1ccc(Cn2cc(C(F)(F)F)ccc2=O)cc1 | -5 | / | / | / | / | /
COc1ccc(NC(=O)c2nc(C)c(C3(C)CC(c4ccccc4)=NO3)s2)cc1 (centres undefined) | 3 | -4 | 14* | -11 | 8 | 55*
C/C=C1\COC(C(=O)NCc2cccc(OC)c2OC)(C(F)(F)F)C=C1C=C1CCCCC1 (centres undefined) | -12 | 73* | 0 | -12 | 33 | 19
Cc1noc(C)c1COc1ccc(C(=O)N2CCN(c3cccc(Cl)c3)CC2)cc1 | -8 | -16 | 3 | -10 | 4 | 4
C[C@H](CO)N1C[C@H](C)[C@@H](CN(C)S(=O)(=O)c2cn(C)cn2)Oc2ccc(NC(=O)Nc3ccc4c(c3)OCO4)cc2C1=O | 2 | 7 | 3 | 3 | 5 | 4
CCc1ccc2nc(SCC(=O)Nc3ccccc3N3CCOCC3)c(C#N)cc2c1 | / | 15 | 2 | -16 | -3 | 59*
CO[C@H]1CN(C)C(=O)c2cc(NC(=O)c3ccc(-c4ccccc4)cc3)ccc2OC[C@H](C)NC[C@@H]1C | 6 | 5 | 1 | 28 | 7 | 58*
CC(=O)c1ccc(Nc2nc(=O)c3cccnc3s2)cc1 | 12 | / | / | / | / | /
O=C(c1ccccc1)c1cc2cc(Cl)ccc2[nH]1 | -3 | 41* | 3 | -12 | -49 | -76
Cc1ccc(NC(=S)c2ccc3ccccc3n2)c(C)c1 | 7 | 57* | 2 | -13 | -92 | -55
CCO/N=C(\N)c1[nH]ncc1Br | 10 | 2 | -1 | -5 | -13 | -3
C[C@@H]1CN([C@H](C)CO)C(=O)Cc2cc(NS(=O)(=O)c3ccccc3)ccc2O[C@@H]1CN(C)CC1CCCCC1 | 1 | 5 | 0 | 12 | 0 | 64*
C[C@@H]1CN([C@H](C)CO)S(=O)(=O)c2ccc(-c3ccc(C#N)cc3)cc2O[C@H]1CN(C)C | -2 | 48* | 1 | -1 | 17 | 6
